Test results reported in the supplement of paper PMC13380429.
Unmarked numbers belong to inactive results.

System: Vero E6 infected with SARS-CoV-2
Assay: inhibition of SARS-CoV-2 cytopathic effect; higher = more antiviral protection, active = above 15
Conditions: 48 h

Row | Compound | inhibition of SARS-CoV-2 cytopathic effect (1 nM) [%] | inhibition of SARS-CoV-2 cytopathic effect (8.33 nM) [%] | inhibition of SARS-CoV-2 cytopathic effect (100 nM) [%] | inhibition of SARS-CoV-2 cytopathic effect (833.33 nM) [%] | inhibition of SARS-CoV-2 cytopathic effect (10000 nM)
1 | Cn1cc(C(=O)OCC2CCN(CCNS(C)(=O)=O)CC2)c2ccccc21 | -2.5 | 4.63 | 5.3 | 6.93 | -0.18%
2 | O=C(COc1ccc(Cl)cc1)N[C@H]1CC[C@H](NC(=O)COc2ccc(Cl)cc2)CC1 | -0.57 | -0.23 | 3.35 | 6.09 | 15.7% (active)
3 | O=C(O)[C@H](O)[C@@H](O)[C@H](O[C@@H]1O[C@H](CO)[C@H](O)[C@H](O)[C@H]1O)[C@H](O)CO [maltobionic-acid] | -0.69 | -2.72 | -1.55 | -3.61 | -1.2%
4 | COC1(C[S@@+]([O-])c2ccccc2)CCN(CCc2c[nH]c3ccc(F)cc23)CC1 | 1.49 | 4.84 | 3.16 | 1.05 | -2.13%
5 | CC(C)/N=c1\cc2n(-c3ccc(Cl)cc3)c3ccccc3nc-2cc1Nc1ccc(Cl)cc1 [clofazimine] | -2.49 | 0.21 | -2.66 | 6.27 | -0.63%
6 | CN(C)CCCNC(=O)c1ccc(-c2cc(O)c3ncccc3c2)cc1 | -1.74 | -0.41 | 1.01 | -0.72 | 6.05%
7 | Cc1cccc(C)c1NC(=O)C1CCCCN1C (stereo not given) [mepivacaine] | -3.62 | -1.78 | -2.27 | -0.18 | 0.81%
